Assay [1] concerns TRPC4 beta (transient receptor potential cation channel C4), mouse. The assay can be described thus: TRPC4 cation channel opening, retest – cell-based, Fluo4 calcium, HEK293 TRPC4beta/mu-opioid, duplicates, 10 µM, confirmation (AID 2426;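 active = fluorescence ratio normalized to control raised more than 50% in primary screen plus both repeat runs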). The following applies: Fluo4 calcium fluorescence, at 10 µM; active compounds read high.
In assay [2] the test system is transient receptor potential cation channel C4 beta (TRPC4), mouse. The assay can be described thus: TRPC4 cation channel opening, second retest – cell-based, second round, Fluo4, HEK293 TRPC4beta/mu-opioid, 1 µM, confirmation (AID 2461;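 active = primary screen active and over 50% activation in each of two duplicate runs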). The following applies: Fluo4 calcium fluorescence, at 1 µM; active compounds read high.
For assay [3], the system named is TRPC4 (transient receptor potential cation channel C4 beta), mouse. Briefly: potentiation of DAMGO EC20 TRPC4 response – cell-based, second round, Fluo-4, HEK293 TRPC4beta/mu-opioid, 1 µM, confirmation (AID 2554;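 active = primary screen hit whose fluorescence ratio, in both repeats, exceeds the weak agonist control mean by 3 SD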). The following applies: DAMGO EC20, Fluo-4 calcium flux, at 1 µM; active compounds read high. On the technique in general: Calcium flux is commonly read through the fluorescence of an indicator in the cells.

The test system of assay [4] is TRPC4 beta (transient receptor potential cation channel C4), mouse. The assay can be described thus: potentiation of DAMGO EC20 TRPC4 response – cell-based, Fluo-4, HEK293 TRPC4beta/mu-opioid, confirmation (AID 2555;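 active = primary screen hit whose calcium fluorescence ratio, in both repeats, exceeds the weak agonist control mean by 3 SD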). The following applies: DAMGO EC20, Fluo-4 calcium flux, at 10 µM; active compounds read high.
Assay [5] has as its target Short transient receptor potential channel 4 (Mus musculus) (UniProt Q9QUQ5). The assay can be described thus: blockers of DAMGO-evoked TRPC4 calcium flux – cell-based, Fluo4, HEK293 TRPC4beta/mu-opioid, confirmation (AID 2636;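 active = calcium signal cut by more than 3 SD below the full-agonist control yet still positive, in both repeats and the earlier primary screen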). The following applies: at 10 µM; active compounds read high.
Assay [6] shares this target. Briefly: blockers of DAMGO-evoked TRPC4 calcium flux – cell-based, second round, Fluo4, HEK293 TRPC4beta/mu-opioid, 1 µM, confirmation (AID 2637;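 active = calcium signal ratio cut to more than 3 SD under the fully stimulated control mean yet still positive, in both repeats and the primary screen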). The following applies: at 1 µM; active compounds read high.
For assay [7] the target is unchanged. The assay can be described thus: calcium entry via TRPC4 opening agents – cell-based, HEK293 TRPC4/mu-opioid, Fluo-4 calcium, dose response (AID 434937).
The target is the same in assay [8]. Briefly: potentiation of DAMGO-evoked TRPC4 calcium signal – cell-based, HEK293 TRPC4/mu-opioid, Fluo-4 calcium, EC20 DAMGO, dose response (AID 434941;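 active = earlier screen potentiator hit that boosts the TRPC4 ion channel at some dose, with a dose response; inactive = no potentiation, no dose response, or not a prior hit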;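 also: calcium entry triggered by an EC20 dose of DAMGO at the co-expressed mu-opioid receptor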).
The target is the same in assay [9]. Briefly: block of DAMGO-driven TRPC4 calcium entry – cell-based, HEK293 TRPC4/mu-opioid, Fluo-4 calcium, dose response (AID 434942;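 active = primary screen inhibitor hit that blocks the TRPC4 channel at some tested dose, yielding a dose curve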).
Assay [10] has as its target Short transient receptor potential channel 6 (Mus musculus) (UniProt Q61143). Briefly: TRPC6 blockade by TRPC4 inhibitor hits – cell-based, HEK293, membrane potential dye, duplicate, selectivity assay for TRPC4 inhibitor project, confirmation (AID 434948;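 active = active in primary screen and both duplicates, each dropping signal beyond three positive-control SD with fluorescence still positive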). The conditions noted are these: HEK293 TRPC6, membrane potential dye fluorescence, at 10 µM, stimulated with maximal-effect acetylcholine; active compounds read high.

Assay [11] has the same target. Briefly: TRPC6 opening by TRPC4 activator hits – cell-based, HEK293, membrane potential dye, duplicate, selectivity assay for TRPC4 activator project, confirmation (AID 434950;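 active = membrane potential signal rise above negative control mean plus 3 SD in both duplicates, also active in the earlier TRPC4 screen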). The following applies: HEK293 TRPC6, membrane potential fluorescence, at 10 µM; activation: active compounds read high; outcome: activation.
The target is the same in assay [12]. The assay can be described thus: positive modulators of mouse TRPC6 channel – HEK293 cells, membrane potential dye, duplicate, selectivity assay for TRPC4 potentiator project, confirmation (AID 434952;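 active = compound raising the membrane signal above positive-control mean plus 3 SD in both repeats, and a primary screen hit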). The following applies: HEK293 TRPC6, membrane potential dye fluorescence, at 10 µM, maximal acetylcholine added after compound; active compounds read high.
Assay [13] addresses Short transient receptor potential channel 4 (Mus musculus) (UniProt Q9QUQ5). The assay can be described thus: calcium flux activators in TRPC4/5HT1a cells, counter-screen for TRPC4 activator project, cell-based, second counter screen, HEK293 TRPC4/5HT1a, Fluo-4 (AID 434977;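 active = calcium signal rise above buffer-control mean plus 5 SD in both duplicates, and also a hit in the primary screen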;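 as to activation: plate controls were assay buffer for no effect and maximal serotonin response for full effect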). The following applies: Fluo-4 calcium flux, at 10 µM; active compounds read high.
A short description of assay [14]: serotonin-gated TRPC4 signal block – cell-based, second counter screen, HEK293 TRPC4/5HT1a, Fluo-4, counter-screen for TRPC4 inhibitor project, confirmation (AID 434978;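 active = primary screen active whose calcium signal fell more than 3 SD beyond the full-serotonin control mean in both duplicate plates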;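 also: serotonin given first at submaximal then at maximal dose after compound preincubation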). The conditions noted are these: Fluo-4 calcium flux, at 10 µM, serotonin added to trigger calcium flux; active compounds read high.
Assay [15] relates to TRPC4 (mouse), co-expressed with 5HT1a in HEK293. Briefly: enhancement of serotonin-evoked TRPC4 response – cell-based, second counter screen, HEK293 TRPC4/5HT1a, Fluo-4, counter-screen for TRPC4 potentiator project, confirmation (AID 434979;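 active = signal rise over 3 SD above mean of control wells given weak agonist, in both repeats and first screen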). The following applies: Fluo-4 calcium flux, at 10 µM, serotonin added at its EC20 dose; active compounds read high. (The purpose of a counterscreen is to sort out artefacts and off-target activity.)

Assay [16] in a line: nonspecific calcium rise without TRPC4 – cell-based, HEK293 mu-opioid receptor line, counter-screen for TRPC4 activator project, confirmation (AID 449723;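 active = hit in primary screen, with calcium signal over 5 SD above buffer well mean in both duplicates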;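 also: counter screen cells carry the mu-opioid receptor alone and lack TRPC4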). The following applies: HEK293 mu-opioid cells, Fluo-4 calcium fluorescence, at 10 µM; active compounds read high.
Assay [17] in a line: nonspecific potentiation of DAMGO calcium response – cell-based, HEK293 mu-opioid receptor line, counter-screen for TRPC4 allosteric potentiator project, confirmation (AID 449724;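 active = calcium signal rise more than 3 SD above the low-dose agonist control mean, in both duplicate plates and the primary screen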;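 also: HEK293 cells carrying mu-opioid receptor only with no TRPC4 channel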). The conditions noted are these: HEK293 mu-opioid receptor cells, Fluo-4 calcium flux, at 10 µM, compound added before EC20 DAMGO stimulus; active compounds read high.

For part of these data: Measured potencies and affinities stand elsewhere. Calls of active or inactive are those of the source.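 The calls were made as follows, unless noted: active = primary screen activator hit with a dose response curve and TRPC4 channel activation at any tested dose; inactive = no activation, no dose response, or not a primary hit.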

Sequence of Short transient receptor potential channel 4 (Mus musculus) (Q9QUQ5 whole entry, looked up): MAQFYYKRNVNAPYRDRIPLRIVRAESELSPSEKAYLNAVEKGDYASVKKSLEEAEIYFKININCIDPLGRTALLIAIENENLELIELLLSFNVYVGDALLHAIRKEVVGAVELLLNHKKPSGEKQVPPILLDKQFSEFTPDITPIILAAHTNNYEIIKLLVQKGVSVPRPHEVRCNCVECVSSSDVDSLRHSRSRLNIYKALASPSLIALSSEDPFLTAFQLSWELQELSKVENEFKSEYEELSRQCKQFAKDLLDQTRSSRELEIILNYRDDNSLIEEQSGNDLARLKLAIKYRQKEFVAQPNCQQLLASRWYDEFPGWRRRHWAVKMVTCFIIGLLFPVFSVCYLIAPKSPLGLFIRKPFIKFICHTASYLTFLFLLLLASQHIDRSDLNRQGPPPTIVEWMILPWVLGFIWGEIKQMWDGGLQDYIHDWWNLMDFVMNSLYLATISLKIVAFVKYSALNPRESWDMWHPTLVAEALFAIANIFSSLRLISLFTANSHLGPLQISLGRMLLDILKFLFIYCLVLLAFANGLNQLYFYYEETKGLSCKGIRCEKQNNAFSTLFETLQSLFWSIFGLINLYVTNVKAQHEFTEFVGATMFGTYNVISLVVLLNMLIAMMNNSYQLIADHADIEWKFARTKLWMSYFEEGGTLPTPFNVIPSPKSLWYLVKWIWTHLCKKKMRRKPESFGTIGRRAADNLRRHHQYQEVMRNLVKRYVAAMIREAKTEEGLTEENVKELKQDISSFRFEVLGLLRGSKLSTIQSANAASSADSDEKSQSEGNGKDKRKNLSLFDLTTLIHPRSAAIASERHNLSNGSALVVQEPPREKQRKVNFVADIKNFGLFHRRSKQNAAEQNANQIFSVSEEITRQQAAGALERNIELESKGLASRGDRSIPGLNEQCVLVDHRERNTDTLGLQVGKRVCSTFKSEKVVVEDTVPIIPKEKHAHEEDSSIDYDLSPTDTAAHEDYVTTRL
Sequence of Short transient receptor potential channel 6 (Mus musculus) (Q61143 whole entry, looked up): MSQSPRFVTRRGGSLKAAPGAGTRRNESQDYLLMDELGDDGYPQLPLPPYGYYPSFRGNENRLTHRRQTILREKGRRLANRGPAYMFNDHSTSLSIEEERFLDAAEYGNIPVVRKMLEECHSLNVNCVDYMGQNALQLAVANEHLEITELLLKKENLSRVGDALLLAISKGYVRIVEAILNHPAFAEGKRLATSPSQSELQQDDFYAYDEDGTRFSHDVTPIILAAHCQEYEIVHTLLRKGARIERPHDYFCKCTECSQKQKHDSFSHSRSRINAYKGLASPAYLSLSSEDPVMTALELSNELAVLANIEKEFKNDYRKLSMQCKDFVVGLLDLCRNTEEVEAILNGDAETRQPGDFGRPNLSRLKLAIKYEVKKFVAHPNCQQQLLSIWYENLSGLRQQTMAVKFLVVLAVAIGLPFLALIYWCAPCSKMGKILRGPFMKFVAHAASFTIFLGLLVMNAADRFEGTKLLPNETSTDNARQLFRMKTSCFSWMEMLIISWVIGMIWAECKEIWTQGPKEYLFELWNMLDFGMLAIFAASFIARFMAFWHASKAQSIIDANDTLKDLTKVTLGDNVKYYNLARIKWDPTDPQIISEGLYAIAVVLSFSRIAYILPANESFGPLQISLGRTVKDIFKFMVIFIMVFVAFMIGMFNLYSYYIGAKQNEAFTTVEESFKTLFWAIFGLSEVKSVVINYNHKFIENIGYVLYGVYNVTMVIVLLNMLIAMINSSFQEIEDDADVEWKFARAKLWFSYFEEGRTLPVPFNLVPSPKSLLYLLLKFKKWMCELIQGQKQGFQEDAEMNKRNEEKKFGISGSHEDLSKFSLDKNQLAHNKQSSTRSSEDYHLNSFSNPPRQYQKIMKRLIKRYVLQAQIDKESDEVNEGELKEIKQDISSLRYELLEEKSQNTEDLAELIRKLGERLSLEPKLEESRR

`COc1ccc(NS(=O)(=O)c2cccc(C(=O)N3CCN(Cc4cc(OC)ccc4OC)CC3)c2)cc1`: the outcome in assay [1], in assay [2], in [3], in assay [4], in assay [5] and in [6] was inactive. Moreover, the outcome in assay [7], in assay [8], in [9], in [10], in [11] and in assay [12] was inactive. Besides, the outcome in [13], in assay [14], in assay [15], in [16] and in assay [17] was inactive.
Regarding `Cc1ccc(-n2c(C)cc(C)c(C#N)c2=O)cc1Cl`, the result in [1], in [2], in [3], in assay [4], in [5] and in assay [6] was inactive. Besides, the result in assay [7], in assay [8], in [9], in [10], in [11] and in [12] was inactive. Further, the result in [14], in assay [15], in [16] and in [17] was inactive. Moreover, the activation in [13] is 11.4% (active).
On to `CCn1c(C2CC(=O)N(Cc3ccccc3)C2)nc2ccccc21` (stereo not given), for which the outcome in [1], in assay [2], in assay [3], in assay [5], in assay [6] and in [7] was inactive. For the same molecule, the result in assay [8], in assay [9], in assay [10], in assay [11], in assay [12] and in [13] was inactive. Moreover, the result in assay [14], in [16] and in assay [17] was inactive. Also, the figures for the potentiation in assay [4] and in assay [15] were 11% (active) and 23.9% (active), respectively.
For the molecule `Cc1oc(-c2cccc(F)c2)nc1CN(Cc1ccccc1)C[C@@H]1CCC(=O)N1`, the result in [1], in assay [2], in assay [3], in assay [4], in [5] and in [6] was inactive. Moreover, the outcome in assay [7], in assay [8], in assay [9], in assay [10], in assay [11] and in assay [12] was inactive. The outcome in assay [13], in [14], in assay [15], in assay [16] and in assay [17] was inactive.
In the case of `Cc1ccc(Nc2nc3ccccc3[nH]2)nc1`, the result in assay [1], in assay [2], in assay [3], in [4], in assay [5] and in [6] was inactive. For the same molecule, the result in assay [7], in [8], in assay [9], in assay [10], in assay [11] and in assay [12] was inactive. The result in assay [13], in assay [14], in assay [15], in assay [16] and in assay [17] was inactive.
As for `CCCc1c(-c2ccc(O)cc2)nn(-c2ccc(O)cc2)c1-c1ccc(O)cc1`, the outcome in assay [1], in [2], in assay [3], in assay [5], in [6] and in assay [7] was inactive. The result in assay [8], in assay [9], in [10], in [11], in assay [12] and in assay [13] was inactive. In addition, the outcome in [14], in assay [16] and in [17] was inactive. For the same molecule, the values for the potentiation in assay [4] and in [15] were 20% (active) and 23.9% (active), respectively.
For `Cc1cc(SCC(=O)c2cccc([N+](=O)[O-])c2)nc(=O)[nH]1`, the outcome in assay [1], in assay [2], in assay [3], in assay [5], in assay [6] and in assay [7] was inactive. Moreover, the result in assay [8], in assay [9], in assay [10], in assay [11], in [12] and in assay [13] was inactive. Moreover, the outcome in assay [14], in [16] and in assay [17] was inactive. Further, the potentiation in assay [4] is 23% (active); in [15], 57.9% (active).
With `N=c1c(C(=O)NCC2CCCO2)cc2c(=O)n3ccccc3nc2n1Cc1ccccc1Cl` (stereo not given), the outcome in assay [1], in [2], in assay [5], in [6], in assay [7] and in assay [8] was inactive. For the same molecule, the result in [9], in assay [10], in assay [11], in [12], in [13] and in [14] was inactive. In addition, the outcome in assay [16] and in assay [17] was inactive. Moreover, the potentiation in assay [3] is 96% (active); in assay [4] it was 102% (active); in [15], 101% (active).
As for `COc1ccc(OCCN(C)Cc2c(O)ccc3ccccc23)cc1`, the result in [1], in [2], in assay [3], in assay [4], in assay [5] and in [6] was inactive. Besides, the result in assay [7], in assay [8], in assay [9], in assay [10], in assay [11] and in [12] was inactive. Further, the result in assay [13], in assay [14], in [15], in assay [16] and in assay [17] was inactive.
Consider `Clc1cccc2c3c([nH]c12)CCNC3`, for which the outcome in assay [1], in assay [2], in assay [3], in [5], in assay [6] and in assay [7] was inactive. Also, the outcome in assay [8], in [9], in assay [10], in assay [11], in assay [12] and in assay [13] was inactive. The outcome in assay [14], in [16] and in [17] was inactive. Also, the figures for the potentiation in [4] and in assay [15] were 38% (active) and 40.3% (active), respectively.
Consider `CN(C)CCCNc1ncnc2c1cnn2Cc1ccccc1Cl`, for which the outcome in [1], in assay [2], in assay [3], in assay [5], in assay [6] and in assay [7] was inactive. Moreover, the result in assay [8], in assay [9], in [10], in assay [11], in assay [12] and in assay [13] was inactive. Further, the outcome in [14], in [16] and in assay [17] was inactive. For the same molecule, the results for the potentiation in assay [4] and in assay [15] were 15% (active) and 19.8% (active), respectively.
Turning to `Cc1cc(C)c(S(=O)(=O)N2CCN(C)CC2)c(C)c1`, the result in assay [1], in assay [2], in assay [4], in assay [5], in assay [6] and in assay [7] was inactive. Further, the result in assay [8], in assay [9], in assay [10], in assay [11], in assay [12] and in assay [13] was inactive. For the same molecule, the result in [14], in [16] and in assay [17] was inactive. Moreover, the results for the potentiation in assay [3] and in [15] were 9% (active) and 12.4% (active), respectively.
Regarding `C/C=C(/C)C(=O)O[C@@H]1c2cc(OC)c(OC)c(OC)c2-c2c(cc3c(c2OC)OCO3)C[C@H](C)[C@]1(C)O`, the result in assay [1], in assay [2], in assay [3], in assay [4], in assay [5] and in assay [6] was inactive. Besides, the result in assay [7], in assay [8], in assay [9], in assay [10], in assay [11] and in assay [12] was inactive. Besides, the outcome in assay [13], in assay [14], in assay [15], in assay [16] and in assay [17] was inactive.
Regarding `O=C(C1CC1)N1CCc2cc(S(=O)(=O)NC3CCN(Cc4ccccc4)CC3)ccc21`, the outcome in assay [1], in assay [2], in assay [3], in assay [4], in assay [5] and in assay [6] was inactive. Moreover, the outcome in assay [7], in assay [8], in assay [9], in assay [10], in assay [11] and in assay [12] was inactive. Also, the result in assay [13], in assay [14], in assay [15], in [16] and in [17] was inactive.
Take `O=[N+]([O-])c1cc(Cc2ccccc2)cc(C=Nc2ccc(N3CCOCC3)cc2)c1O`: the outcome in [1], in [2], in assay [3], in [4], in [5] and in [6] was inactive. Moreover, the outcome in assay [7], in assay [8], in assay [9], in [10], in assay [11] and in assay [12] was inactive. Further, the result in [13], in [14], in assay [15], in assay [16] and in assay [17] was inactive.
